Experimental data published in PubChem BioAssay AID588727 (Southern Research Specialized Biocontainment Screening …, 2011).
In all, about 350,000 compounds went through this assay and about 450 (0.13%) were called active. How the calls were made is not given here. Not all results are given here. Entries with a potency or affinity are not part of this list.

Assay: inhibitors of VEEV TC-83 cytopathic effect, confirmation, Vero cells (AID 588727)
Conditions: VEEV TC-83 cytopathic effect inhibition, at 20 µM; stronger effect = higher value unless noted

Row | SMILES | inhibition
1 | CC(C)c1ccc(NC(=O)CN2C(=O)NC3(CCCC3)C2=O)cc1 | inactive
2 | CCOC(=O)C1CCCN(C(=O)c2cc3cc4ccc(OC)cc4nc3o2)C1 (stereo unspecified) | 1.72% (inactive)
3 | Cc1ccc(N2C(=O)N3[C@H]4c5ccccc5OC[C@@H]4[C@@H](c4ccccc4)[C@@]3(C)C2=O)cc1 | 0.66% (inactive)
4 | CN(CC(=O)Nc1cccc(F)c1)C(=O)CCc1nc2cc(S(=O)(=O)N3CCOCC3)ccc2n1C | 0.55% (inactive)
5 | CC(C)Oc1ccc(CSc2nnc3n(C)c(=O)c4c5c(sc4n23)CCCC5)cc1 | inactive
6 | CCCCNC(=O)COC(=O)c1ccc(SC)cc1OC | 2.58% (inactive)
7 | CC(=O)Nc1ccc(S(=O)(=O)N2CCC(NC(=O)C(Cc3cccc(F)c3)NC(C)=O)CC2)cc1 (stereo unspecified) | 0.28% (inactive)
8 | COc1ccc(C(=O)N/N=C/C23CC[C@@H](O)CC2(O)CC[C@@H]2[C@@H]3CCC3(C)C(C4=CC(=O)OC4)CCC23O)cc1 (stereo partly specified) | 42.5% (inactive)
9 | C[C@]12CCC3C(CCC4=CC(O)CC[C@@]43/C=N/O)C1(O)CCC2C1=CC(=O)OC1 (stereo partly specified) | 27.9% (inactive)
10 | C[C@H]1CC[C@@H]2[C@@H](C)[C@H]3[C@H](C[C@H]4[C@@H]5CC=C6C[C@@H](O[C@@H]7O[C@H](CO)[C@H](O)[C@H](O[C@@H]8O[C@H](CO)[C@@H](O)[C@H](O)[C@H]8O)[C@H]7O[C@@H]7O[C@@H](C)[C@H](O)[C@@H](O)[C@H]7O)CC[C@]6(C)[C@H]5CC[C@]34C)N2C1 | inactive
11 | CC(=O)[C@@]1(O)CCC2C3CC[C@H]4C[C@@H](O)CC[C@]4(C)C3CC[C@@]21C (stereo partly specified) | 6.31% (inactive)
12 | CC12CC[C@H]3[C@@H](CCC4(O)C[C@H](O)CCC34/C=N/NC(=O)c3ccc(O)cc3)C1(O)CCC2C1=CC(=O)OC1 (stereo partly specified) | 0.73% (inactive)
13 | COc1cc(C(=O)N/N=C/C23CC[C@@H](O)CC2(O)CC[C@@H]2[C@@H]3CCC3(C)C(C4=CC(=O)OC4)CCC23O)ccc1O (stereo partly specified) | 7% (inactive)
14 | CC(=O)O[C@@H]1CC[C@]2(C)C3CC[C@@]4(C)C(C[C@@H](O)[C@@H]4O)C3[C@@H](OC(C)=O)C[C@H]2C1 (stereo partly specified) | 0.36% (inactive)
15 | CCOc1ccc(N2CC(C(=O)Nc3cccc(C(=O)NC4CC4)c3)CC2=O)cc1 (stereo unspecified) | 1.22% (inactive)
16 | Cc1ccccc1OCC(=O)Nc1ccc(N2CCOCC2)cc1N1CCOCC1 | 6.68% (inactive)
17 | COc1ccc(C2(C)NC(=O)NC2=O)cc1OC (stereo unspecified) | inactive
18 | COc1ccc(OC(C)c2ccc(C#N)c(=O)[nH]2)cc1 (stereo unspecified) | 1% (inactive)
19 | Cc1cc(=O)[nH]c(SCn2nnc3ccccc3c2=O)n1 | 0.62% (inactive)
20 | COc1ccc(S(=O)(=O)c2c(O)c3ccc(C(=O)Nc4ccccc4Cl)cc3[nH]c2=O)cc1 | 0.45% (inactive)
21 | O=C1COc2ccc(C(=O)COC(=O)c3ccc(S(=O)(=O)C(F)F)cc3)cc2N1 | 3.01% (inactive)
22 | COc1cc(/C=N/NC2=NS(=O)(=O)c3ccccc32)cc(OC)c1OC | 0.18% (inactive)
23 | C[C@]12CC[C@H]3[C@@H](CC[C@]4(O)C[C@@H](O)CC[C@]34C=O)[C@@]1(O)CC[C@@H]2C1=CC(=O)OC1 | 24.6% (inactive)
24 | CC12CC[C@H]3[C@@H](CCC4(O)C[C@H](O)CCC34/C=N/NC(=O)c3ccccc3Cl)C1(O)CCC2C1=CC(=O)OC1 (stereo partly specified) | 2.51% (inactive)
25 | Fc1ccc(-c2nnc(Cc3ccc(Cl)cc3)o2)cc1 | inactive
26 | Cc1ccc(OCCSc2nc(N)cc(N)n2)cc1 | 3.61% (inactive)

Row | SMILES | inhibition
27 | O=C(c1ccc(F)cc1)c1ccc(-c2ccc(F)cc2)nc1 | 1.5% (inactive)
28 | COc1ccc(Cl)c2sc(N(CCN(C)C)C(=O)c3ccc4c(c3)OCCO4)nc12 | 3.95% (inactive)
29 | Cc1cc(C)c2nc(N(CCCN(C)C)C(=O)c3ccc4c(c3)OCCO4)sc2c1 | 11.7% (inactive)
30 | CN(Cc1ccccc1)C(=O)CN(C)S(=O)(=O)c1ccc(F)cc1 | 0.12% (inactive)
31 | Cc1c(NC(=O)COC(=O)c2cc(-c3cccc4ccccc34)nc3ccccc23)c(=O)n(-c2ccccc2)n1C | 2.81% (inactive)
32 | COc1ccc2cc(-c3cc(C(=O)OCC(=O)Nc4c(C)n(C)n(-c5ccccc5)c4=O)c4ccccc4n3)ccc2c1 | inactive
33 | CC(C)[C@H](NC(=O)C1CC(=O)N(c2ccc3c(c2)OCCO3)C1)C(=O)NC1CCCC1 (stereo partly specified) | 3.54% (inactive)
34 | O=C(CSc1nnc(-c2ccccc2Br)o1)N1CCOCC1 | 0.96% (inactive)
35 | Cc1ccccc1N1C(=O)C(Cc2ccc(F)cc2)S/C1=C(\C#N)C(N)=O (stereo unspecified) | 0.67% (inactive)
36 | Cc1ccc(CC2SC(=O)NC2=O)cc1Cl (stereo unspecified) | 4.25% (inactive)
37 | O=C1NC(=O)C(Cc2cccc(Oc3ccccc3)c2)S1 (stereo unspecified) | 0.8% (inactive)
38 | Nc1ccc(CC2SC(=O)NC2=O)cc1 (stereo unspecified) | 0.36% (inactive)
39 | COc1ccc(/C=C(/NC(=O)c2ccccc2)C(=O)N2CCCC2)cc1 | 1.46% (inactive)
40 | CCN(Cc1ccccc1)C(=O)c1ccc(N(C)S(=O)(=O)c2ccc(C)cc2)cc1 | 10.1% (inactive)
41 | CC(=O)NC1=NN(C(C)=O)C(c2ccc(C)cc2)S1 (stereo unspecified) | 0.39% (inactive)
42 | Cc1[nH]c2ccccc2c1/C=N/NC(=O)c1cccc(F)c1 | 4.66% (inactive)
43 | CCOC(=O)CNC(=O)CSc1nc(C(C)C)nc2c1cnn2-c1ccccc1 | 8.46% (inactive)
44 | COc1ccc(-c2cc(=O)oc3cc(OC(C)C(=O)NCCCn4ccnc4)ccc23)cc1 (stereo unspecified) | 1.83% (inactive)
45 | CCCc1nc2c(=O)n(C)c(=O)[nH]c2n1CCC | 0.72% (inactive)
46 | CCn1c(=O)c2[nH]c(SC)nc2n(CC)c1=O | 1.13% (inactive)
47 | COc1ccccc1-c1ccc2c(c1)O[C@@H](CN(C)C(=O)Nc1cccc(F)c1)[C@H](C)CN([C@H](C)CO)S2(=O)=O | 5.59% (inactive)
48 | O=C(N/N=C(/CC(=O)c1cccs1)C(F)(F)F)c1ccc(O)cc1 | 0.06% (inactive)
49 | O=C(N/N=C(\CC(=O)c1cccs1)C(F)(F)F)c1cccnc1 | inactive
50 | CCOCCn1c(CN2CCN(c3cccc(Cl)c3)CC2)nc2c1c(=O)n(C)c(=O)n2C | inactive
51 | COc1ccc(N2CCN(C(=O)c3cc(=O)c4cc(Cl)ccc4o3)CC2)cc1 | 0.39% (inactive)
